Our source for the MAPPIT interaction score values is the supplement of paper PMC10105736.

What all share (test): MAPPIT interaction score (arbitrary units); higher = stronger binary interaction signal, active = hit call of the paper
The target of test [1] is CG10841. The settings on record: MAPPIT configuration: N-N; pair source set: screen_2.
In test [2] the target is CG11723. Conditions: MAPPIT configuration: N-N; pair source set: screen_2.
The target in test [3] is CG31624. The settings on record: MAPPIT configuration: N-N; pair source set: screen_2.
In test [4] the target is CG11570. The settings on record: pair source set: RRS.
Test [5] has as its target MFS16. The settings on record: MAPPIT configuration: N-N; pair source set: DPIM.
In test [6] the target is Tsp. Conditions: MAPPIT configuration: N-N; pair source set: DPIM.
Test [7] deals with CG11596. Conditions: MAPPIT configuration: N-N; pair source set: Finley_Y2H.
In test [8] the target is CG10616. The settings on record: MAPPIT configuration: N-N; pair source set: Finley_Y2H.
Test [9] addresses CG11275. The settings on record: MAPPIT configuration: N-N.
Test [10] deals with CG10874. Conditions: MAPPIT configuration: N-N; pair source set: Lit-BS-16.
In test [11] the target is RpL38. The settings on record: MAPPIT configuration: N-N; pair source set: Curagen_high_conf.
Test [12] has as its target bond. Conditions: MAPPIT configuration: N-N; pair source set: Curagen_low_conf.
In test [13] the target is CG8159. Conditions: MAPPIT configuration: N-N; pair source set: Curagen_low_conf.

A number with no mark means an inactive call.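 How the source made its calls: active = MAPPIT score above the 99th percentile of random reference set scores in the same batch; inactive = at or below it.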
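Further: HEK293T cells with Epo stimulation, STAT-responsive firefly luciferase reporter, fold induction versus unstimulated cells divided by the larger fold induction of two negative controls lacking either bait or prey.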

B1: mxt (protein)
chain: MAHTHLGRAVKNIEAPRPLKTQSRSSLKNSYLVIEELIQLIDNVTVGLQSCNTTPESITLLLHNLRVHGPQLEAVSKDTLDRAFVVFRNASQDERLNITTRLKLLELIELRAKSWDNDDTIAYYKSKQQISNVELPSEYQYDAGVQPGAFSTSPTFGVSGGVGGVNDGAAAAAAAVFNAASAAAAAQAAAIAAVGTSNQQHMLLPPGEVIRNSGKFPKPTKIPGKTYCKDEVVIRNADSGKVMGIKGRRVHMIEELSETIISFQRVNPGAKERLVQITGPAEDKINYAKQLMEDTIRRNASPVRLEPAPAVGGSCSSLNSSNSDDAIVQPRTPTGSSLANRLSFNSAQNFMTATAAAQQISQQMHHQTHHLQHQQQQQVAAVAAAAAAAAHAQATAAAGKVLRPNQQLLMHSYSTNDASVGEYKFTVNVGQHLIKITGDCCELVRVAKLVLDDYFSSSEFLASIEAGAAFDGTSLVTTPSTPLPGAGPPQFWLPGTDSGIGLNCVVSSSANNNGEGDDEVFAEPSNGGSSTSNQNGLARSRRSHFSRKESTPETKGAREKGDLDDLAGTNSLKSNASRVSYDIEHLLYYSMSPHSWTLPTDWQKMQETAPSILRNKDLQDESQRFDGDKYLASIKTAAKRDIVAADEVETLDE
Turning to B1, the MAPPIT interaction score in test [1] was 0.671.

B2: su(sable) (protein)
chain: MSVALADEPLIDLEEDLEDGEIDDDEEDEQQSSKIQVQKKTFVGDDDVQFVGVEAKNQNDDEDVVYVGPSTDAVCLQNSNSTKSKKPRPLEDDHASSIELAIANALKKKGIEPPMPRMRSSNQDTSDQSLEGSGEGLATANPLLQSTRSSRRRKRKKEREREQKKDKEQQNRSRRDENDVSVVPGGVEDMDEYEMMNVRGGSPPPGGAAPPLSSCGQRFSGADWDMDDGSAATGAAGLGAGGGGGYNSHSSYDSYSDEETNGPGLMNQRRRTRRDNEKEHQRGVNNRKRRDRDRLEGGLAGSGSKRNRRDSGEGGGGGQEKMGGSNRVEPRKLELCKFYLMDCCAKRDKCSYMHKEFPCKYYYLGMDCYAGDDCLFYHGEPLSEQLRNVLLKHMETAPKEILGDFKRISRDIAIVQMTRRHEQLCDQLNRENTWNSIGCGLMGKRQDHQMQQQQQQLQHQQLQQQQEQQQTQQQAAADGGGCIPSLLDMVINPPLSENKRKSRWTEKMGAKAAAGAAGSSERDSTSPDAKPLPPHLDLANLSHVLSAENMAKLNKLGITNLEQMLQVPFGQLTEAGLTLVEIGEIQRKAEDAKPQTQAELESSTPPSKRETEANNSNSKSNGLIMVDYTQYLKDAHVSFSGNDPLDDDRDDDEQLIIDDGNDSTAEEDQQPKKAKAPPAATHESSTEEAPLPSVFDLPSFMNNMLGQGSSARQLLPASATSPNQENAHLPGGDQSTHKSAPIGGGTSTNVLGRILFGDKQSDPEARAAFYRDIIRNPFKAHSGDGDVDSSNENSNSNSHSLTPTPTPEPGSQSPKPEDHDQDMPELPVIAPALPPTTPSLYVRRSMYDFDPVKEQEHGRQELLTEEKEQYQRDTDMRLPFEPMKHYMPATEIDAAIFSHTPIRWQLHEVTIEESSYAQIRASALHKEQRELRDPRMRRILGLPETPDNSGPLGSVPIMGPSSFSVDNIARCATTIASPDLETAVRDSTPSSPPPSVVNLPSMSVPPPSMRVPPPNIQVEKPTVRTDPRRDPRRAVLQAPTKGASTANTTAPNASGGSKQISEIRSLLQVSNWYNNLGTNNKIMVNQQLALVFTELKKFHQLPNDAPKIFDVSFIVNNTTLQQIFAKLFIFVDDNGEVVQIPEEPNGNGAALGGGGDSGGGVGGGGGGGGVVLPNLSQPPPNLSQMLRLPPPNIRMLRMSGMMMQMGNVGPPFNQPPPRGGLMGMPPNGNGLNQGVGNLGGLGQLGINQGGGPVPNGNPFNPFGGNNGGGAGVMNNMNSMGNMGMGFNNFNNNGGRGGHFPGGGSGGNGNGNNRNQRGGNHRNRNI
Regarding B2, the MAPPIT interaction score in test [2] is 0.327; in test [3], 1.52.

B3: mRpS24 (protein)
chain: MNFLKKLLPQVATEVQQLSRSGFHTSSVCCRVQSGRYRITTKRNRPLTYEMANPPHFIGHRKSWNSWNTSTMKDALRPSQTAIEDVFIRKFVTGTWHALVCSEVIIKRQHNTIRIAALIRQAITPRKMYFLIGYTEELLSYWMQCPVTLELQTVGDKKDVVFKYI
With B3, the MAPPIT interaction score in [4] (MAPPIT configuration: N-C) was 0.0908; in test [4] (MAPPIT configuration: N-N), -0.09; in [5], 0.186; in test [6], 0.192.

B4: TfIIFbeta (protein)
chain: MSKEDKEKTQIIDKDLDLSNAGRGVWLVKVPKYIAQKWEKAPTNMDVGKLRINKTPGQKAQVSLSLTPAVLALDPEEKIPTEHILDVSQVTKQTLGVFSHMAPSDGKENSTTSAAQPDNEKLYMEGRIVQKLECRPIADNCYMKLKLESIRKASEPQRRVQPIDKIVQNFKPVKDHAHNIEYRERKKAEGKKARDDKNAVMDMLFHAFEKHQYYNIKDLVKITNQPISYLKEILKDVCDYNMKNPHKNMWELKKEYRHYKTEEKKEEEHKSGSSDSE
Regarding B4, in test [7], the MAPPIT interaction score was 0.174.

B5: wbl (protein)
chain: MMHILVTLLLVAIHSIPTTWAVTCTGCVDLDELSFEKTVERFPYSVVKFDIAYPYGEKHEAFTAFSKSAHKATKDLLIATVGVKDYGELENKALGDRYKVDDKNFPSIFLFKGNADEYVQLPSHVDVTLDNLKAFVSANTPLYIGRDGCIKEFNEVLKNYANIPDAEQLKLIEKLQAKQEQLTDPEQQQNARAYLIYMRKIHEVGYDFLEEETKRLLRLKAGKVTEAKKEELLRKLNILEVFRVHKVTKTAPEKEEL
For the molecule B5, the MAPPIT interaction score in test [8] was -0.151.

B6: Lcp2 (protein)
chain: MFKFVMILAVVGVATALAPVSRSDDVHADVLSRSDDVRADGFDSSLHTSNGIEQAASGDAHGNIHGNFGWISPEGEHVEVKYVANENGYQPSGAWIPTPPPIPEAIARAVAWLESHPPAPEHPRHH
In the case of B6, the MAPPIT interaction score in test [9] (pair source set: Curagen_high_conf) was 0.91.

B7: gus (protein)
chain: MGQKISGGVKTVSRNDSQSTFKPIIPRELQADFVKPARIDILLDMPPASRDLQLKHSWNSEDRSLNIFVKEDDKLTFHRHPVAQSTDCIRGKVGLTKGLHIWEIYWPTRQRGTHAVVGVCTADAPLHSVGYQSLVGSTEQSWGWDLGRNKLYHDSKNCAGVTYPAILKNDEAFLVPDKFLVALDMDEGTLSFIVDQQYLGIAFRGLRGKKLYPIVSAVWGHCEITMRYIGGLDPEPLPLMDLCRRTIRQKIGRTNLEEHIQQLQLPLSMKTYLLYKNRR
For B7, the MAPPIT interaction score in [10] was 0.809; in test [11], 0.363; in [12], 0.0719.

B8: Adf1 (protein)
chain: MHTLTAAIEMDKLDANLEQQFDLNLIEAVKLNPVIYDRSHYNYKHFVRKAQTWKQIAETLGVPEQKCTKRWKSLRDKFAREMKLCQESRWRYFKQMQFLVDSIRQYRESLLGKCANGSQSANQVADPSQQQQAQQQTVVDIFAQPFNGSATTSAQALTHPHEITVTSDAQLATAVGKDQKPYFYEPPLKRERSEEEHSDNMLNTIKIFQNNVSQAVSAEDQSFGMVVTDMLNTLGVRQKAEAKVHIIKYLTDMQLLAQHNKY
As for B8, the MAPPIT interaction score was 2.6 (active) in [9] (pair source set: screen_1) and -0.0528 in test [13].
